From PubChem BioAssay (NCATS) come the findings set out here.

Assay [1] in a line: qHTS assay for small molecule antagonists of peroxisome proliferator-activated receptor delta signaling (AID 588535).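 Further: cells co-treated with a PPAR-delta agonist as stimulator during compound exposure.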 To be noted: HEK293T PPARd-UAS-bla, beta-lactamase FRET ratio, 18 h; 460 nm channel. In short, it runs like this:
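Cells were seeded at 4000 per well in assay medium containing 2% charcoal/dextran FBS and held 5 hrs at 37 C. Compounds were then added for 18 hrs. CCF4 substrate was applied for 2 hrs at room temperature before fluorescence reading.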
(In general: In qHTS, concentration-response curves come from the screen itself.)

Assay [2] has as its target Peroxisome proliferator-activated receptor gamma (Homo sapiens) (UniProt P37231). As to the kind of experiment: qHTS assay for small molecule antagonists of peroxisome proliferator-activated receptor gamma signaling (AID 588537; active means well fitted inhibition curve with a large enough effect in the signal ratio, with a control signal flat, not every such curve was filed as active; the % refers to the signal ratio;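 further: reporter cells co-stimulated with 50 nM rosiglitazone agonist during compound treatment; % of control where 0% means no effect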). As to conditions: HEK293 PPARg-UAS-bla, beta-lactamase ratio, antagonist mode; series mostly up to 76.8 µM. Summed up:
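Step one: plate 3000 HEK293 UAS-bla cells per well in medium with 1% stripped serum and hold 6-6.5 h at 37 C. Step two: add compound and 50 nM agonist for 16 h. Step three: CCF4 loading, fluorescence read.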

Assay [3] has as its target Vitamin D3 receptor (Homo sapiens) (UniProt P11473). Kind of assay: qHTS assay for small molecule agonists of vitamin D receptor signaling (AID 588543; calls by dose curve;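 further: 0% = DMSO basal and 100% = reference agonist control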). To be noted: HEK293T VDR-UAS-bla, beta-lactamase ratio, 16 h; series mostly up to 76.8 µM. In short, it runs like this: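 β-lactamase reporter, VDR-UAS-bla HEK293T, agonist mode. Cells plated 5 h at 37 °C, compound titration 16 h at 37 °C, CCF4 dye 2 h RT, ratio 460/530 nm. Hill fit → EC50, efficacy vs 50 nM 1α,25-(OH)2D3.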

Assay [4] addresses Thyroid hormone receptor beta (Homo sapiens) (UniProt P10828). As to the kind of experiment: qHTS assay for small molecule agonists of thyroid hormone receptor beta signaling (AID 588545; calls by dose curve). To be noted: TR-UAS-bla GripTite HEK 293, beta-lactamase ratio, agonist mode, 18 h; series mostly up to 76.7 µM. In short, it runs like this: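 Cells (2500/well) were seeded, incubated 4 hrs at 37 C, dosed with a compound series, incubated 18 hrs, loaded with CCF4 dye for 2 hrs at RT, then read for fluorescence. Data were scaled between DMSO (0%) and 10 nM T3 (100%).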

Assay [5] in a line: qHTS assay for small molecule antagonists of retinoid X receptor alpha signaling (AID 588546; active means well fitted inhibition curve with a large enough effect in the signal ratio, with a control signal flat, not every such curve was filed as active; the % refers to the signal ratio;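 further: cells stimulated with 9-cis-retinoic acid as agonist; on the % scale 0 is the no-effect control and ±100 the full control effect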). To be noted: HEK293T RXRa-UAS-bla, beta-lactamase ratio, antagonist mode; measured here: W530 green channel, cytotoxicity proxy. Summed up:
(§1)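 Beta-lactamase reporter inhibition, read as CCF4 fluorescence ratio (ex 405, em 460/530 nm) after 2 h at RT. HEK293T UAS-bla cells, 2500/well, were stimulated with 9-cis-RA at 500 or 100 nM final alongside test compound for 18 h at 37 C.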

Assay [6] in a line: qHTS assay for small molecule activators of the nuclear factor-kappa B (NF-kB) signaling pathway (AID 651749; active means well fitted activation curve with a large enough effect in the signal ratio; the % refers to the signal ratio; further: % of control where 0% means no effect). To be noted: NF-kB-bla ME-180 cells, beta-lactamase FRET ratio, 16 h; activation: stronger effect = higher value. In short, it runs like this:
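Incubation lasted 16 hr at 37C in 5% CO2 after 23 nL compound addition to ME-180 NF-kB-bla cells. Activation appears as beta-lactamase-mediated FRET loss.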

The nature of assay [7]: qHTS assay for environmental chemicals that activate the Aryl hydrocarbon Receptor (AhR) signaling pathway (AID 651777). Further: % of control where 0% means no effect; nearly all actives have a fitted effect of over 15% in size. To be noted: 1A2-DRE human hepatoma cells, luciferase, 24 h; activation: stronger effect = higher value. Summed up:
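Human hepatoma 1A2-DRE cells stably carrying a DRE/CYP1A2 promoter–luciferase reporter, 1,200 cells/well, exposed to compound 24 hr at 37 C. Luciferase read by One-Glo luminescence after 30 min at room temperature; increased signal marks AhR activation.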

For assay [8], the target named is Peroxisome proliferator-activated receptor alpha (Homo sapiens) (UniProt Q07869). As to the kind of experiment: qHTS assay for small molecule agonists of the peroxisome proliferator-activated receptor alpha (PPARalpha) signaling pathway (AID 651778). Further: % of control where 0% means no effect. To be noted: PathHunter PPARalpha complementation, chemiluminescence, 6 h; max response: stronger effect = higher value. In short, it runs like this:
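Enzyme-fragment complementation assay in which ligand-bound PPARalpha translocates and forms an active enzyme that generates chemiluminescence. Cells were plated overnight, exposed to compound for 6 hr at 37 C, and then given detection reagent for 60 min at room temperature.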

The nature of assay [9]: qHTS assay for small molecule agonists of the antioxidant response element (ARE) signaling pathway measured by Nrf2-dependant transcriptional activity (AID 720636; active means well fitted curve in the direction sought with a large enough effect in the repeat runs; an effect the other way counts as inactive or inconclusive; further: % of control where 0% means no effect). As to conditions: ARE-luc HepG2, Nrf2 luciferase reporter, 16 h; series mostly up to 92.4 µM. Summed up:
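ARE-luc HepG2 cells carrying an Nrf2-responsive luciferase reporter, in medium with 1% dialyzed FBS, exposed to compound for 16 hr at 37 C, 5% CO2. Luminescence read 30 min after ONE-Glo addition.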

The nature of assay [10]: qHTS assay for small molecule agonists of the antioxidant response element (ARE) signaling pathway measured by Nrf2-dependant transcriptional activity - cell viability counter screen (AID 720653; active means well fitted curve in the direction sought with a large enough effect in the repeat runs; an effect the other way counts as inactive or inconclusive; further: on the % scale 0 is the no-effect control and ±100 the full control effect). To be noted: ARE-bla HepG2 viability, CellTiter-Glo ATP luminescence, 16 h; max response: stronger effect = lower value. Summed up: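 ARE-bla HepG2 cells treated with compounds for 16 h at 37C; this counter screen measures viability as intracellular ATP by CellTiter-Glo luminescence after 30 min at room temperature.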

Assay [11] is described as follows: qHTS assay for cell viability of HEK293 cells (AID 743288). Further: on the % scale 0 is the no-effect control and ±100 the full control effect; nearly all actives have a fitted effect of over 50% in size. As to conditions: ATP luminescence (CellTiter-Glo), 18 h; max response: stronger effect = lower value. Summed up: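 Environmental chemicals tested in qHTS format against parental HEK293 cells; 18 h treatment, 37 C; read-out ATP luminescence (CellTiter-Glo), 30 min RT development.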
Assay [12] is described as follows: qHTS assay for cell viability of the p53RE-bla HCT-116 cell line (AID 743292). Further: on the % scale 0 is the no-effect control and ±100 the full control effect; nearly all actives have a fitted effect of over 55% in size. As to conditions: p53RE-bla HCT-116 viability, ATP luminescence, 16 h; series mostly up to 95 µM. Summed up: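 CellSensor p53RE-bla HCT-116 cells (4,000/well) pre-incubated 5 h at 37 C, then exposed to compounds in DMSO for 16 h at 37 C. Viability read as ATP content by CellTiter-Glo luminescence after 30 min at room temperature.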

In assay [13] the target is Nuclear receptor subfamily 1 group I member 2 (Rattus norvegicus) (UniProt Q9R1A7). Kind of assay: qHTS assay for small molecule activators of the rat pregnane X receptor (rPXR) signaling pathway (AID 651751; call rule not given here; further: 0% is about no effect). As to conditions: rPXR reporter cells, luciferase (One-Glo), 24 h.
A short description of assay [14]: qHTS assay for small molecule activators of the human pregnane X receptor (PXR) signaling pathway (AID 720659; call rule not given here; further: 0% is about no effect). To be noted: DPX-2 HepG2 CYP3A4-luciferase, 24 h; series mostly up to 92.3 µM.
For assay [15], the target named is Peroxisome proliferator-activated receptor gamma (Homo sapiens) (UniProt P37231). As to the kind of experiment: qHTS assay for small molecule agonists of peroxisome proliferator-activated receptor gamma signaling (AID 588536; active means well fitted curve in the direction sought with a large enough effect in the signal ratio, with a control signal flat, not every such curve was filed as active; the % refers to the signal ratio;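 further: 0% = DMSO basal wells and 100% = rosiglitazone at 2 µM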). To be noted: HEK293 PPARg-UAS-bla, beta-lactamase ratio, 16 h, percent of rosiglitazone response, DMSO as zero; series mostly up to 76.7 µM. Summed up:
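PPAR-gamma-UAS-bla HEK293 cells in medium with 1% charcoal/dextran-treated FBS were exposed to compounds for 16 h at 37 C. Beta-lactamase activity was read with CCF4 substrate (405 nm excitation, 460/530 nm emission).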

The target of assay [16] is Vitamin D3 receptor (Homo sapiens) (UniProt P11473). Kind of assay: qHTS assay for small molecule antagonists of vitamin D receptor signaling (AID 588541; calls by dose curve;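 further: receptor activated by calcitriol during compound treatment; on the % scale 0 is the no-effect control and ±100 the full control effect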). To be noted: HEK293T VDR-UAS-bla, beta-lactamase ratio, antagonist mode; series mostly up to 76.7 µM. Summed up: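 VDR-UAS-bla HEK293T cells in 2% charcoal-stripped FBS were stimulated with 1-alpha,25-dihydroxyvitamin D3 (3 nM final) plus compound for 16 h at 37 C. The beta-lactamase CCF4 readout was normalized to 50 nM agonist and DMSO, and Hill fits gave IC50.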

The nature of assay [17]: qHTS assay for small molecule agonists of retinoid X receptor alpha signaling (AID 588544; calls by dose curve;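 on activation: 0% = DMSO basal wells and 100% = reference agonist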). To be noted: HEK293T RXRa-UAS-bla, beta-lactamase reporter, 18 h; 530 nm emission.
Assay [18] concerns the target Retinoic acid receptor RXR-alpha (Homo sapiens) (UniProt P19793). The description is as above. To be noted: HEK293T RXRa-UAS-bla, beta-lactamase reporter, 18 h; series mostly up to 76.7 µM.
Assay [19] shares this target. Kind of assay: qHTS assay for small molecule antagonists of retinoid X receptor alpha signaling (AID 588546).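 Further: cells stimulated with 9-cis-retinoic acid as agonist; on the % scale 0 is the no-effect control and ±100 the full control effect.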 As to conditions: HEK293T RXRa-UAS-bla, beta-lactamase ratio, antagonist mode. Summed up:
as §1

The nature of assay [20]: qHTS assay for small molecule activators of the p53 signaling pathway (AID 651743; active means well fitted activation curve with a large enough effect in the signal ratio, not every such curve was filed as active; the % refers to the signal ratio; further: % of control where 0% means no effect). To be noted: HCT-116 p53RE-bla, beta-lactamase FRET ratio, 16 h; activation: stronger effect = higher value. Summed up: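 HCT-116 p53RE-bla, 4,000 cells/well; 5 h settle; cpd/DMSO 16 h, 37 C; LiveBLAzer B/G 2 h RT; fluorescence intensity.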

Results filed as inconclusive are left out. Calls of active or inactive are those of the source. Unless noted, the call rests on the fitted dose curve; in most records, active means well fitted curve in the direction sought with a large enough effect; inconclusive means small, poorly fitted or top-dose-only effect, or another doubt; inactive means no such curve, though single readings can be large; an effect the other way counts as inactive or inconclusive.

Sequence of Peroxisome proliferator-activated receptor gamma (Homo sapiens) (P37231 whole entry, looked up): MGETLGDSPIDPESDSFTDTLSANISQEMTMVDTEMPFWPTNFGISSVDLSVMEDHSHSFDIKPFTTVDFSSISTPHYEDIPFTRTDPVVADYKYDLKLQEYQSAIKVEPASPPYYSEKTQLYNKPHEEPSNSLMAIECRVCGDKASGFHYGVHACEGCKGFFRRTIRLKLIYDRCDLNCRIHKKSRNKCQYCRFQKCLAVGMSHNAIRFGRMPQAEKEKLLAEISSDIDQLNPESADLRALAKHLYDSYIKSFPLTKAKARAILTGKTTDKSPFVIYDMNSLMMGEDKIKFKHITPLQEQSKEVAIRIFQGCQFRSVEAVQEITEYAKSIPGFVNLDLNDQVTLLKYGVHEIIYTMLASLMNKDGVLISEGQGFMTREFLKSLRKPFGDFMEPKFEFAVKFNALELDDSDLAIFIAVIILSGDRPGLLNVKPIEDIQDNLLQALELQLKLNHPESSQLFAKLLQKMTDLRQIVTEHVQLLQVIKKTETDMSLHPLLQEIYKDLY
Sequence of Thyroid hormone receptor beta (Homo sapiens) (P10828 whole entry, looked up): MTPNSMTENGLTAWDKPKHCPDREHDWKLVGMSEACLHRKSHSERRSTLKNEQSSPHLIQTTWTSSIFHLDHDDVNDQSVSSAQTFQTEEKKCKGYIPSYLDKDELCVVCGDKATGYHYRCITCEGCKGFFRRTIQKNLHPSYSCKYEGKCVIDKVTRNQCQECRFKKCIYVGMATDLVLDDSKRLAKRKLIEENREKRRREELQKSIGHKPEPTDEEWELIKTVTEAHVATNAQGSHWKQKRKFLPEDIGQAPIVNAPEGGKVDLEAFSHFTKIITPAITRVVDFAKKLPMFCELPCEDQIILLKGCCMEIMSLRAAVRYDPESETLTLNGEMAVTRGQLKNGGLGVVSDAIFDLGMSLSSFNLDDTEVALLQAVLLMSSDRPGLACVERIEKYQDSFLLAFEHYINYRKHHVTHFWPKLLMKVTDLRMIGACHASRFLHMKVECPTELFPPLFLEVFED
Sequence of Vitamin D3 receptor (Homo sapiens) (P11473 whole entry, looked up): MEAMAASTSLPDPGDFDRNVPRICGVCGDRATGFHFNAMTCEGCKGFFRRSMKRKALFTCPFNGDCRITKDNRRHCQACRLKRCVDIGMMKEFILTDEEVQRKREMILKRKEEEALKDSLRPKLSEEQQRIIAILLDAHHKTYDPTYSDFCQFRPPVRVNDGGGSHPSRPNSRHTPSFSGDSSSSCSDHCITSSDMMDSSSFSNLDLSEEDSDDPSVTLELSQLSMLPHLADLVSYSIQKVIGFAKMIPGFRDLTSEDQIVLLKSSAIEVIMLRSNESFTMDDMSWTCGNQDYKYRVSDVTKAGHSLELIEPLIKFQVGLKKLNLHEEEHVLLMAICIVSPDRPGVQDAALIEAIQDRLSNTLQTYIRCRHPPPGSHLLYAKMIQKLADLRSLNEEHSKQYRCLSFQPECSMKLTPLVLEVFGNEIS
Sequence of Peroxisome proliferator-activated receptor alpha (Homo sapiens) (Q07869 whole entry, looked up, the tested form may be a part): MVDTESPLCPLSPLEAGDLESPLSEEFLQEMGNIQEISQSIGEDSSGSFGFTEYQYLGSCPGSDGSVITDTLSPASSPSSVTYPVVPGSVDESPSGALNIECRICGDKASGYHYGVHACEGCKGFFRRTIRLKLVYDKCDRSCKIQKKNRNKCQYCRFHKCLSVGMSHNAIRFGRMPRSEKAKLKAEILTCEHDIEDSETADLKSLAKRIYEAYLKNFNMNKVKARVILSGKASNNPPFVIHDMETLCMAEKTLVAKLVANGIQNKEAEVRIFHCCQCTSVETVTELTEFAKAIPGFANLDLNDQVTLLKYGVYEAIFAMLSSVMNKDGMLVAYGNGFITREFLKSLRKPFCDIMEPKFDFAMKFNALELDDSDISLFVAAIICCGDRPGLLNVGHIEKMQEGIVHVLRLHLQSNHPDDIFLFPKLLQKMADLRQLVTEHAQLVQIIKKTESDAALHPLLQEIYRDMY
Sequence of Nuclear receptor subfamily 1 group I member 2 (Rattus norvegicus) (Q9R1A7 whole entry, looked up): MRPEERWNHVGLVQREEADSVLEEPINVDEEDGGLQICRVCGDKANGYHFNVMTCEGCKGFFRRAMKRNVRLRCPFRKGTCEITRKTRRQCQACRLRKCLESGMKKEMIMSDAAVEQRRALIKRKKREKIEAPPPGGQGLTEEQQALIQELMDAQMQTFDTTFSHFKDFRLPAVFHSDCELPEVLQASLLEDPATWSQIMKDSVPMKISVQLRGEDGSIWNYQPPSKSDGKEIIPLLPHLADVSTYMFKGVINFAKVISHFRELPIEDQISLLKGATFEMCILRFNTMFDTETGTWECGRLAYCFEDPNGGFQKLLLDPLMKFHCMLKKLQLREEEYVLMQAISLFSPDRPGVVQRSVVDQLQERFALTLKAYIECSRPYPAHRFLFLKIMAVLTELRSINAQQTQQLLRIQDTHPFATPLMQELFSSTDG
Sequence of Retinoic acid receptor RXR-alpha (Homo sapiens) (P19793 whole entry, looked up): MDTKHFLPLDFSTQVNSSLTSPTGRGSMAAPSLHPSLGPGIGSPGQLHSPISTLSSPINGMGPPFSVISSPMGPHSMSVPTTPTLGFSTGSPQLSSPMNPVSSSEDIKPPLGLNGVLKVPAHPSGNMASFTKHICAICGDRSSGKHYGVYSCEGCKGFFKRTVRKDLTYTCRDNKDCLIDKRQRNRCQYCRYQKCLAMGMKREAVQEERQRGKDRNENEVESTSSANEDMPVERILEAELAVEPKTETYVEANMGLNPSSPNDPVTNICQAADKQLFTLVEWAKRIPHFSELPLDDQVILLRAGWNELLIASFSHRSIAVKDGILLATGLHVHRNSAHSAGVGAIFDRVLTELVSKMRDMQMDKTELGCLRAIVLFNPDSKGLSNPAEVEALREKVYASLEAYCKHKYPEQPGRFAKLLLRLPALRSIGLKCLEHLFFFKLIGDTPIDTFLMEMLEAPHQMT

As to `C[Si]1(C)O[Si](C)(C)O[Si](C)(C)O[Si](C)(C)O1`, the max response in assay [1] is 8.31%; in assay [5], 1.41%; in assay [8], -0.153% (inactive); in assay [10], 2.58% (inactive); in assay [11], 0.965% (inactive); in assay [13] it was 3.43% (inactive). Also, the Potency result in [2], in [4], in assay [9] and in assay [12] was “inactive” in each case. The result in assay [3] and in assay [14] was inactive. Besides, the figures for the activation in assay [6] and in assay [7] were 0.122% (inactive) and -0.142% (inactive), respectively.

For the compound `O=C=NCCCCCCN=C=O`, the max response in assay [1] was 15.2%; in [17], -10.7%; in [5] it was -6.96%; in assay [19], -6.2% (inactive); in assay [8], -1.66% (inactive); in assay [10], -0.323% (inactive). Further, the max response in assay [11] is -9.94% (inactive); in assay [13] it was -0.542% (inactive). Also, the outcome in assay [15], in assay [3] and in assay [14] was inactive. Also, the Potency result in [2], in [16], in assay [18], in [4], in assay [9] and in [12] was “inactive” throughout. The results for the activation in assay [20], in assay [6] and in assay [7] were 1.63% (inactive), 0.731% (inactive) and -0.825% (inactive), respectively.

Regarding `BrC1CCC(Br)C(Br)CCC(Br)C(Br)CCC1Br` (stereo unspecified), the max response in assay [1] is 11.4%; in assay [17], 0.976%; in [5], -2.96%; in assay [19], -24.4% (inactive); in assay [8], -0.0514% (inactive); in [10], 0.219% (inactive). Besides, the figures for the max response in assay [11] and in [13] were -7.59% (inactive) and 0.315% (inactive), respectively. Moreover, the outcome in [15], in [3] and in assay [14] was inactive. The Potency result in assay [2], in [16], in assay [18], in assay [4], in [9] and in assay [12] was “inactive” in each case. Moreover, the values for the activation in assay [20], in [6] and in assay [7] were -4.94% (inactive), 1.45% (inactive) and 1.8% (inactive), respectively.

With `O=c1n(CCO)c(=O)n(CCO)c(=O)n1CCO`, the max response is 3.67% in assay [1]; -13.7% in assay [17]; -6.53% in [5]; 0.0492% (inactive) in assay [8]; -11.6% (inactive) in [10]; -0.84% (inactive) in assay [13]. Besides, the result in assay [15] and in assay [3] was inactive. Further, the Potency result in [18], in [4] and in [12] was “inactive” in each case. Further, the activation was 4.3% (inactive) in assay [6] and 0.674% (inactive) in assay [7].

Take `CCCCN(CCCC)CCCCCCN(CCCC)CCCC`: the max response in [1] was 6.65%; in [17], -14.8%; in assay [8], -0.567% (inactive); in [10] it was -9.43% (inactive); in assay [11], -21.9% (inactive); in assay [13], 4.27% (inactive). Moreover, the outcome in assay [15], in [3] and in [14] was inactive. Further, the Potency entry in assay [2], in [16], in assay [18], in assay [4], in assay [9] and in assay [12] was “inactive” in each case. The activation in assay [7] is 1.73% (inactive).

With `C=C[Si](C)(C)O[Si](C)(C)C=C`, the outcome in assay [15], in assay [3] and in [14] was inactive. The Potency result in [2], in [16], in assay [18], in assay [4], in assay [9] and in assay [12] was “inactive” throughout. Further, the max response in assay [17] was 11.5%; in [5], -11.2%; in assay [19], -0.957% (inactive); in [8], -1.71% (inactive); in assay [10], -2.71% (inactive); in assay [11], -5.1% (inactive). Besides, the max response in assay [13] is 0.719% (inactive). For the same compound, the values for the activation in assay [6] and in assay [7] were -0.794% (inactive) and -1.78% (inactive), respectively.
